Screening data: PubChem BioAssay, several laboratories
SRC2 inh: human SRC2 (NCOA2) inhibition | Q15596 | HEK293 GAL4-SRC2 luciferase reporter, luminescence | inhibition, % at 9 µM | 370,000 compounds, 0.17% hits;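 active = inhibition above the mean inhibition of all tested compounds plus 3 SD, set per campaign, cut at about 52% in these data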
Target sequence (Q15596 whole entry, looked up, the tested form may be a part): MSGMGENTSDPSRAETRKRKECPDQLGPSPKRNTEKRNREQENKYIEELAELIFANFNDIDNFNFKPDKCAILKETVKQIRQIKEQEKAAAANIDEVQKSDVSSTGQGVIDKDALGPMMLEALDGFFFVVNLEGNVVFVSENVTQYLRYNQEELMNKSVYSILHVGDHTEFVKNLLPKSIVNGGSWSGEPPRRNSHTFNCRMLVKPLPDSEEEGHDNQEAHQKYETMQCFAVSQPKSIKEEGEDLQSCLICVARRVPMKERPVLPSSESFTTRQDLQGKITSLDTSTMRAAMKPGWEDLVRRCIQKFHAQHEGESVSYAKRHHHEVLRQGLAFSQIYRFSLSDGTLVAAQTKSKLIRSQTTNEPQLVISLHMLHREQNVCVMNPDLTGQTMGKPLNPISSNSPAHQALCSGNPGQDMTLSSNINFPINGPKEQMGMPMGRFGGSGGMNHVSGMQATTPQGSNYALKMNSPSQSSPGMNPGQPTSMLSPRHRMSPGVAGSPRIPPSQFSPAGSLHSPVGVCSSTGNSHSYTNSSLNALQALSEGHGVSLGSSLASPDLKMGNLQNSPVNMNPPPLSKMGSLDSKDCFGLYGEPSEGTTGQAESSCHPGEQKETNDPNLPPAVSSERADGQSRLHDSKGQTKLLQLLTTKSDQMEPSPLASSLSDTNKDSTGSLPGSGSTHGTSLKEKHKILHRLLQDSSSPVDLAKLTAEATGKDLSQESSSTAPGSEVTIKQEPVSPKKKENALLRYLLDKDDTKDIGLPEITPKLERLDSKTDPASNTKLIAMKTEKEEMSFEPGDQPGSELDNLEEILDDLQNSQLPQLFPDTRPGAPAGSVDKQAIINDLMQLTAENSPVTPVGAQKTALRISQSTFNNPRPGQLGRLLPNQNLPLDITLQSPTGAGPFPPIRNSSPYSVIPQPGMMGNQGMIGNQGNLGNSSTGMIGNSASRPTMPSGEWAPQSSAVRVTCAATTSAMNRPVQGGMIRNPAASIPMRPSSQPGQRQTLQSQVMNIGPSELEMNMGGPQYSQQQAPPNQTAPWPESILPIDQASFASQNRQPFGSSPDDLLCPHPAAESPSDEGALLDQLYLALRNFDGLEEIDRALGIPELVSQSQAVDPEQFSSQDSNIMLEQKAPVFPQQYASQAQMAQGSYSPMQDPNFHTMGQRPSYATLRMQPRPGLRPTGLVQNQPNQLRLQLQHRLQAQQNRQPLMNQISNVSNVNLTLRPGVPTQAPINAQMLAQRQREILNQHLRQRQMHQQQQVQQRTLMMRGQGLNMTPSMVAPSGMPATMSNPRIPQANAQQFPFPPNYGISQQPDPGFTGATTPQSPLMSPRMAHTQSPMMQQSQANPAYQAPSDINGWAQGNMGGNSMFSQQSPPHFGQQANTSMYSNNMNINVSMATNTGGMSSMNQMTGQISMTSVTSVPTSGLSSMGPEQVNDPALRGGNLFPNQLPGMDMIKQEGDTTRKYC
COUP-TFII inh: blocks human COUP-TFII nuclear receptor; P24468; AID 686940; HEK293T NGFI-A luciferase reporter, luminescence; inhibition, % at 8.6 µM; 370,000 compounds, 0.7% hits;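 active = inhibition above a per-plate cutoff, mean inhibition of test wells between control levels plus 3 SD, cut at about 38% in these data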;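 also: cells cotransfected with COUP-TFII expression vector driving the NGFI-A reporter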
NR5A2 inv ag: NR5A2 inverse agonism in reporter assay. HEK293T StAR-luciferase reporter, LRH-1 transfected, 24 h. inhibition, % at 3.6 µM. 360,000 compounds, 0.13% hits;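 active = inhibition above the mean inhibition of all tested compounds plus 3 SD, cut at about 73% in these data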
NCOA1 inh: human NCOA1 inhibition; inhibition, % at 3.6 µM; AID 588354; Q15788; 360,000 compounds, 0.12% hits; HEK293 GAL4-SRC1 luciferase reporter, luminescence;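 active = inhibition above the campaign mean plus 3 SD, with each screening campaign given its own cutoff, cut at about 60% in these data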
Gli-Sufu antag: antagonists of Gli-Sufu signaling; inhibition, % at 5 µM; 340,000 compounds, 0.74% hits; AID 588413; Sufu-KO-LIGHT fibroblasts, Gli luciferase reporter luminescence;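 active = inhibition above about 55%, limit read from the data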
SRC3 inh: human NCOA3 inhibition | Q9Y6Q9 | HEK293 GAL4-SRC3 luciferase reporter, luminescence | inhibition, % at 3.6 µM | 360,000 compounds, 0.17% hits | AID 588352;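 active = inhibition above a per-campaign cutoff, the mean of all compounds plus 3 SD, cut at about 60% in these data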;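 also: higher means less SRC3-driven luciferase light from the GAL4 reporter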
Gli-Sufu confirm: confirmation of Gli-SUFU pathway antagonists. shares compounds with Gli-Sufu antag. Sufu-KO-LIGHT cells, Gli luciferase reporter, luminescence. inhibition, % at 5 µM. 2,500 compounds, 40% hits;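 active = mean inhibition at 5 µM reaching about 45%, limit read from the data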
SufuKO cytotox: counter-screen for Gli-SUFU antagonists: cytotoxicity; shares compounds with Gli-Sufu antag; AID 651994; cytotoxicity, % at 5 µM; 2,500 compounds, 32% hits; Sufu-KO-LIGHT cells cytotoxicity, ATP luminescence;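 active = mean cytotoxicity at 5 µM above about 25%, limit read from the data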;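 also: cells exposed to compound overnight for roughly 16 to 18 hours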
Wnt3a cs: counter-screen for Gli-SUFU antagonists: Wnt3a reporter inhibition; shares compounds with Gli-Sufu antag; Wnt-LIGHT cells, Wnt3a-driven luciferase reporter, luminescence; inhibition, % at 6.25 µM; 2,500 compounds, 20% hits; AID 651995;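 active = mean inhibition above about 25%, limit read from the data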
Numbers stand for hits; 0 = inactive; - = no result given. Rows were chosen to be rich in hits. Some 1.3% of all compounds tested hit in one or more screens of this group.

SMILES | SRC2 inh | COUP-TFII inh | NR5A2 inv ag | NCOA1 inh | Gli-Sufu antag | SRC3 inh | Gli-Sufu confirm | SufuKO cytotox | Wnt3a cs
Nn1c(SCC(=O)NC2CCS(=O)(=O)C2)nc2scc(-c3ccccc3)c2c1=O (stereo not drawn) | 0 | 0 | 0 | 0 | 0 | 0 | 0 | 0 | 0
CCc1nc2ccc(C(=O)Nc3cccc(NS(C)(=O)=O)c3)cn2c1N(C)C(=O)Cc1ccccc1 | 0 | 0 | 0 | 0 | - | 0 | - | - | -
CC(C)N(CCCNC(=O)C1CCC(CNS(=O)(=O)c2ccccc2)CC1)Cc1ccccc1 (stereo not drawn) | 0 | 0 | 0 | 0 | 60 | 0 | 0 | 0 | 0
Cc1cc(-n2c(C)cc(C(=O)CSc3nc(N)cc(=O)[nH]3)c2C)no1 | 0 | 0 | 0 | 0 | 0 | 0 | - | - | -
CCOC(=O)[C@]12CCCCC/C=C\1N(Cc1ccc(OC)cc1)C(=O)[C@H]2CC(=O)NCCc1ccccc1OC | 0 | 0 | - | - | - | - | - | - | -
CCOC(=O)N1CCC(N(CCOC)C(=O)Nc2ccc(CC)cc2)CC1 | 0 | 0 | 0 | 0 | 0 | 0 | - | - | -
COCCCn1cc(CN2CC(N3CCN(Cc4cccc(C)c4)CC3)CS2(=O)=O)nn1 (stereo not drawn) | 0 | 0 | 0 | - | - | - | - | - | -
COc1cc(CNCc2ccccn2)ccc1OCC(=O)NC1CCCCC1 | 0 | 0 | 0 | 0 | 68 | 0 | 0 | 0 | 0
Cc1ccc(S(=O)(=O)N(CC(=O)NCCSc2ccccn2)c2cc(C)cc(C)c2)cc1 | 0 | 0 | 0 | 0 | 0 | 0 | 0 | 0 | 0
O=C(Nc1nc2cc3c(cc2s1)OCO3)c1ccco1 | 0 | 0 | 0 | 0 | 0 | 0 | - | - | -
Cc1ccc(NC(=O)c2ccccc2F)nc1 | 0 | 0 | 0 | 0 | 99 | 0 | 0 | 0 | 0
CC(C)C(=O)NC(=S)/C=C1/N(C)c2ccccc2C1(C)C | 0 | 0 | 0 | 0 | 56 | 0 | 57 | 0 | 0
COc1ccc(C2C3=C(CC(C)(C)CC3=O)Nc3c2c(=O)n(C)c(=O)n3C)cc1OC (stereo not drawn) | 0 | 0 | 0 | 0 | 58 | 0 | 0 | 29 | 0
O=C(Nc1cc(Sc2ccccn2)cc([N+](=O)[O-])c1)c1ccc([N+](=O)[O-])cc1 | 0 | 0 | 0 | 0 | 0 | 0 | 0 | 26 | 0
COC(=O)c1cc(C(=O)N2CCN(c3ccccc3OC)CC2)cc([N+](=O)[O-])c1 | 0 | 0 | 0 | 0 | 0 | 0 | 0 | 50 | 0
CCCOc1cccc(-c2cc(C(=O)N/N=C/c3ccccn3)c3ccccc3n2)c1 | 0 | 0 | 0 | 0 | 0 | 0 | - | - | -
CC(=O)NC1C(=O)N(CCc2ccccc2)c2ccc(Br)cc21 (stereo not drawn) | 0 | 0 | 0 | 0 | 0 | 0 | - | - | -
COc1cc2c(cc1NC(=O)CSc1nnc(-c3cnccn3)n1-c1ccc(C)cc1)oc1ccccc12 | 0 | 0 | - | - | - | - | - | - | -
CNS(=O)(=O)c1cccc(C(=O)OCC(=O)c2cc(C)n(CC3CCCO3)c2C)c1 (stereo not drawn) | 0 | 0 | 0 | 0 | 0 | 0 | 67.7 | 0 | 0
Cc1cccc(CS(=O)(=O)c2ncc(Cl)c(C(=O)Nc3nnc(C(C)C)s3)n2)c1 | - | - | 0 | 0 | 0 | 0 | - | - | -
Cn1c(O)c(N=NC(=O)CNC(=O)c2cccnc2)c2ccccc21 | 0 | 0 | 0 | 0 | 0 | 0 | 0 | 0 | 0
c1ccc(Cc2cc(-c3ccccc3)on2)cc1 | 0 | 0 | 0 | 0 | 96 | 0 | 0 | 0 | 0
CCOC(=O)C1(CCOc2ccccc2)CCN(Cc2ccc(OC)c(COC)c2)CC1 | 0 | 0 | 0 | 0 | 57 | 0 | 0 | 0 | 0
C(=N\n1cnnc1)/c1ccc(OCc2ccccc2)cc1 | 0 | 0 | 0 | 0 | 0 | 0 | - | - | -
CCCCNCCCOc1cccc(Cl)c1Cl | 0 | 0 | 0 | 0 | 62.2 | 0 | 0 | 0 | 0
SMILES | SRC2 inh | COUP-TFII inh | NR5A2 inv ag | NCOA1 inh | Gli-Sufu antag | SRC3 inh | Gli-Sufu confirm | SufuKO cytotox | Wnt3a cs
CCCCN(CC)Cc1ccc(CNC(=S)Nc2ccc(C)cc2Cl)o1 | 52.5 | 0 | 0 | 0 | 0 | 0 | - | - | -
Cc1ccc(-c2nn(C)c(=O)c3ccccc23)cc1S(=O)(=O)N1CCOCC1 | 0 | 0 | 0 | 0 | 0 | 0 | 0 | 0 | 0
N#CC1=C(N)N2C(=C(C#N)C1c1ccc(Br)cc1)Nc1ccccc12 (stereo not drawn) | 0 | 0 | - | - | 58 | - | 83 | 37 | 67
CC(=O)N1c2ccc(S(=O)(=O)N3CCC(C(=O)N4CCN(c5cccc(C(F)(F)F)c5)CC4)CC3)cc2CC1C (stereo not drawn) | 0 | 0 | 0 | 0 | 73.5 | 0 | 80.7 | 34.1 | 0
COc1ccc(C(=O)NCc2nnc(SCC(=O)Nc3cc(OC)ccc3OC)o2)cc1 | 0 | 0 | 0 | 0 | 0 | 0 | 0 | 0 | 0
CCOc1ccc(OCc2ccc(C(=O)NN)o2)cc1 | 0 | 0 | 0 | 0 | 0 | 0 | - | - | -
COc1ccc(OC)c(S(=O)(=O)CC(=O)c2cc3ccccc3oc2=O)c1 | 0 | 0 | - | - | - | - | - | - | -
CCOC(=O)CSc1c(-c2ccc(Cl)cc2)[nH]c2ccccc12 | 0 | 0 | 0 | 0 | 0 | 0 | - | - | -
Cc1ccc2c(c1)C1CS(=O)(=O)N(Cc3ccccc3)C(=O)N1C2 (stereo not drawn) | 0 | 0 | - | - | - | - | - | - | -
Cc1ccc(C(=O)N2CCC[C@@H]2C(=O)N2CCC[C@@H]2C(=O)NCc2ccccc2)cc1 | 0 | 0 | - | - | - | - | - | - | -
CC(C)[C@H](NC(=O)N1CC(=O)Nc2ccccc21)C(=O)Nc1nccs1 | 0 | 0 | 0 | 0 | 0 | 0 | - | - | -
COc1cc2c(c(OC)c1OC)-c1ccc(SC)c(=O)cc1C(NC(=O)c1ccccc1)CC2 (stereo not drawn) | 0 | 0 | 0 | 0 | 63 | 0 | 66 | 51 | 46
Oc1c(C(Nc2cccc(C(F)(F)F)c2)c2cccnc2)ccc2cccnc12 (stereo not drawn) | 0 | 0 | 0 | 0 | 0 | 0 | - | - | -
CCN(CC)c1ccc(/C=N/NC(=S)NC)c(O)c1 | 0 | 0 | 0 | 0 | 84 | 0 | 0 | 0 | 0
Cc1c(C(=O)O)sc2nc(C)n(C)c(=O)c12 | 0 | 0 | 0 | 0 | 96 | 0 | 0 | 0 | 0
C[C@@H]1COC(=O)[C@H](NC(=O)OCC2c3ccccc3-c3ccccc32)C/C=C\C[C@@H](CC(=O)N[C@@H](CO)Cc2ccccc2)C(=O)N1 | 0 | 0 | 0 | 0 | 59 | 0 | 57 | 0 | 0
COC(=O)C1=C(C)N(Cc2ccc(C(F)(F)F)cc2)C(=NCc2ccc3c(c2)OCO3)NC1c1cccc(Cl)c1 (stereo not drawn) | 0 | 0 | - | - | - | - | - | - | -
